# From PubChem BioAssay (EPA / NIEHS)
# “And” between values parts separate entries of the source, which are not always exact repeats. Identical values can stand only once. The source holds several records for some structures; these can differ, active in one and inactive in another. The source made the active and inactive calls. How the source made its calls: active means hit-call score of the fitted dose curve at least 0.9, where 1 is the maximum; inactive means score below 0.9.
# Read-out: Nuclear factor erythroid 2-related factor 2 (Homo sapiens) (UniProt Q16236)
# Assay: LTEA_HepaRG_NFE2L2: Life Technologies and Expression Analysis (LTEA) Assay for Nuclear factor erythroid 2-related factor 2 (NFE2L2) Transcription Factor using HepaRG (AID 2283527);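 on outcome: TaqMan qRT-PCR transcript level normalised to ACTB GAPDH and POLR2A housekeeping genes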
# Conditions: mRNA level, 48 h; actives raise or lower the signal
# Method: LTEA_HepaRG is a cell based, multiplexed-readout assay that uses HepaRG, a human liver cell line, with measurements taken at 48 hours after chemical dosing on a 96-well plate.LTEA_HepaRG_NFE2L2 is one of 102 assay component(s) measured in the LTEA HepaRG cell culture assay. It is a marker of Inflammation/injury.Data from the assay component LTEA_HepaRG_NFE2L2 was analyzed into 1 endpoint. This assay endpoint, LTEA_HepaRG_NFE2L2, was analyzed with bidirectional fitting relative to DMSO as the negative control and baseline of activity. Using a type of inducible reporter, measures of mRNA induction for gain or loss-of-signal activity can be used to understand regulation of transcription factor activity. To generalize the intended target to other relatable targets, this assay endpoint is annotated to the dna binding intended target family, where the subfamily is basic leucine zipper.
# A total of 1060 chemcials from the ToxCast library were tested in eight-point concentration-response experiments. Cell culture and cytotoxicity assays were conducted at Thermo Fisher Scientific's Custom Services facility (Madison, WI). A single lot of human HepaRG cells (Thermo Fisher Scientific, Frederick, MD) was used for the cell culture experiments. 96-well format collagen type I coated plates of human HepaRG cells were prepared using established methods. Briefly, cryopreserved HepaRG cells were thawed, plated at a density of approximately 100,000 cells/well in HepaRG Thaw, Plate, and General Purpose media (HPRG770, Thermo Fisher Scientific), and incubated for 48 hours. 0.5% DMSO was selected as vehicle control to balance the requisite need of DMSO in HepaRG cultures to maintain differentiation (for example, baseline metabolism, proportions of hepatocytes vs. cholangiocytes), while enabling further hepatic receptor pathway activation (for example, PXR and CAR) in response to chemical exposure. 48 hours after plating, the culture medium was replaced with HepaRG Serum-Free Incudtion Media. Cells were exposed to each test chemical in duplicate and maintained in CO2 incubators for another 48 hours. Chemical plates were thawed to room temperature and 200x concentrations of treatment groups were prepared. 8-point conentration-reponse curves were made with the highest exposure at 100 uM, followed by half-log dilutions, all in 0.5% DMSO. Each test plate contained variouse controls, induction positive controls (1mM phenobarbital), cytotoxicity positive controls ([…] aflatoxin B1), vehicle controls (0.5% DMSO), and total lysis controls (0.5% DMSO). Cell morphology images were taken using an Essen IncuCyte FLR automated microscope, with six 96-well plates imaged in about 24 minutes. Images were captured and exported and JPEG files. Spent culture media was transfered to black-well plates for the LDH assay, and remaining media was sorted at -80 C for later use. Cells were treated with RLT buffer and frozen until shipped for gene expression analysis. Total RNA was isolated from the cell suspension in 75 uL of Buffer RLT (Qiagen, Germantown, MD 20874) by Quintiles/Expression Analysis (Durham, NC) using a custom isolation procedure. Total RNA from each plate well was transferred to a preamplification plate. Fluidigm's 96.96 Dynamic ArrayTM (Fluidigm, Amsterdam, the Netherlands) technology was used for gene expression analyses by quantitative reverse transcription polymerase chain reaction (qRT-PCR, performed by Quintiles/Expression Analysis, Durham, NC)89. Standard TaqManTM Assays (Applied Biosystems/ThermoFisher Scientific, Foster City, CA) were used to assess the expression of 93 genes selected based on their selectivity and sensitivity to important hepatic receptors known to be modulated by environmental chemicals; importance in human hepatocyte functionality; and hepatotoxicity. […]
# Nuclear factor erythroid 2-related factor 2 (Homo sapiens), sequence (Q16236 whole entry, looked up): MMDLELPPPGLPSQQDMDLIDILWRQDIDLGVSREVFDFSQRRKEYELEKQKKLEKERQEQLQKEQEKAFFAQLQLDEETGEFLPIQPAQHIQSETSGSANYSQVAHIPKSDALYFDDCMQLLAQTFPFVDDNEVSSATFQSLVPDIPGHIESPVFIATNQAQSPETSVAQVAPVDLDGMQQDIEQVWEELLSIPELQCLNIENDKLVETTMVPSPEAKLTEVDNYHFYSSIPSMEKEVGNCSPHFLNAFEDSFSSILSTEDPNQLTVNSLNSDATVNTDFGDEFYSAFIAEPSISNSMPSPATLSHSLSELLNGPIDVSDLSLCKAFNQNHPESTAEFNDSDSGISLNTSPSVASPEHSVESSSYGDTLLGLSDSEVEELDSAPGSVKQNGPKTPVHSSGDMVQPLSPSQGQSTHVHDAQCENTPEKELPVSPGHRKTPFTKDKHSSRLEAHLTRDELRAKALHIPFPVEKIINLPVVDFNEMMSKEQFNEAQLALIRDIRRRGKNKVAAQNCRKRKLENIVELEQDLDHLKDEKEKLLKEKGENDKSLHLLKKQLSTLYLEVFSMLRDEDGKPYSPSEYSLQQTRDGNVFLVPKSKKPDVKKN
SMILES,outcome,AC50
CCSC(=O)N(CC(C)C)CC(C)C,inactive,–
c1ccc(Nc2ccccc2)cc1,inactive,–
COc1c(Cl)ccc(Cl)c1C(=O)O,inactive,–
CC(C)(c1ccc(O)cc1)c1ccc(O)cc1,inactive,–
Cc1nn(C)c(Oc2ccccc2)c1C=NOCc1ccc(C(=O)OC(C)(C)C)cc1,–,33 µM (active)
OB(O)O,inactive,–
COC(=O)c1ccc(I)cc1S(=O)(=O)NC(=O)Nc1nc(C)nc(OC)n1,inactive,–
CCN(CC)C(=O)c1cccc(C)c1,inactive,–
CSC(=O)c1cccc2nnsc12,inactive,–
CCOC(=O)c1ccc(O)cc1,inactive,–
O=C(c1ccc(O)cc1O)c1ccc(O)cc1O,inactive,–
C=CCOC(Cn1ccnc1)c1ccc(Cl)cc1Cl (stereo not given),–,21.8 µM (active)
CCCCC(CC)CN1C(=O)C2C3C=CC(C3)C2C1=O (stereo not given),inactive,–
CCCCOC(=O)C(C)Oc1ccc(Oc2ccc(C(F)(F)F)cn2)cc1 (stereo not given),inactive,–
CC(=O)S[C@@H]1CC2=CC(=O)CC[C@]2(C)[C@H]2CC[C@@]3(C)[C@@H](CC[C@@]34CCC(=O)O4)[C@H]12,inactive,–
N#CSCSc1nc2ccccc2s1,inactive,–
C[C@]12C[C@H](O)[C@H]3[C@@H](CCC4=CC(=O)CC[C@@]43C)[C@@H]1CC[C@@H]2C(=O)CO,inactive,–
COC(=O)c1ccccc1C(=O)O,inactive,–
CCCCC(CC)COC(=O)c1ccccc1C(=O)O (stereo not given),inactive,–
CN(C)C(=O)Nc1ccc(Cl)c(Cl)c1,–,83.3 µM (active)

SMILES,outcome,AC50
C#C[C@]1(O)CC[C@H]2[C@@H]3CCC4=CC(=O)CC[C@@H]4[C@H]3CC[C@@]21CC,inactive,–
CCCCOC(=O)[C@@H](C)Oc1ccc(Oc2ccc(C(F)(F)F)cn2)cc1,inactive,–
CCCCOCCOCCOCc1cc2c(cc1CCC)OCO2,–,9.6 µM (active)
O=C(Nc1ccc([N+](=O)[O-])cc1Cl)c1cc(Cl)ccc1O,inactive,–
S=C([S-])NCCNC(=S)[S-].[Mn+2],inactive,–
CC(=O)[C@H]1CC[C@H]2[C@@H]3CCC4=CC(=O)CC[C@]4(C)[C@H]3CC[C@]12C,inactive,–
CCCCCOC(=O)COc1cc(N2C(=O)C3=C(CCCC3)C2=O)c(F)cc1Cl,inactive,–
C#CCOC(=O)[C@@H](C)Oc1ccc(Oc2ncc(Cl)cc2F)cc1,inactive,–
CCCCCCC(C)OC(=O)COc1nc(F)c(Cl)c(N)c1Cl (stereo not given),inactive,–
CCOC(=O)COc1cc(-n2ncc(C(F)(F)F)c(C)c2=O)c(F)cc1Cl,inactive,–
C[C@]12CC[C@@H]3c4ccc(O)cc4C[C@@H](CCCCCCCCCS(=O)CCCC(F)(F)C(F)(F)F)[C@H]3[C@@H]1CC[C@@H]2O (stereo not given in full),inactive,–
CC1(C)C(C=C(Cl)Cl)C1C(=O)OCc1cccc(Oc2ccccc2)c1 (stereo not given),inactive,–
CC(C)CCCCCCc1ccc(O)cc1,inactive,–
Oc1ccc(C(c2ccc(O)cc2)C(Cl)(Cl)Cl)cc1,–,78.2 µM (active)
S=C(S)NCCNC(=S)S.[Mn+2].[S-]C([S-])=NCCN=C([S-])[S-].[Zn+2],inactive,255 nM (active) and 539 nM (active)
CCNc1nc(N)nc(Cl)n1,inactive,–
CCN(Cc1c(F)cccc1Cl)c1c([N+](=O)[O-])cc(C(F)(F)F)cc1[N+](=O)[O-],–,50 µM (active)
COCCO,inactive,–
CCOC(=O)NCCOc1ccc(Oc2ccccc2)cc1,inactive,–
